From PubChem BioAssay
SARS PLpro yeast: qHTS of Yeast-based Assay for SARS-CoV PLP | hit rate 0.19% among 330,000 | AID 485353, 2010 | S. cerevisiae expressing SARS-CoV PLpro, growth rescue | Potency, µM (top dose mostly 32.9 µM), inactives show at the top dose activity, positive = growth rescue, usual class: activators; also: potency is read from the fitted curve at half-maximal effect; 0% is about no effect; nearly all actives have a fitted effect of over 55% in size
Shiga inhibitor: A qHTS for Small Molecule Inhibitors of Shiga Toxin. Vero cells, Shiga toxin protein synthesis inhibition reporter. inhibition, % at 38.7 µM. hit rate 9.2% among 290,000. AID 2315, 2010; in the data active = inhibition mostly above about 28%, no sharp cut-off; inactive = mostly below about 43%; also: 0% is about no effect
NS1 inh: qHTS Assay for Inhibitors of Influenza NS1 Protein Function; Potency, µM (top dose mostly 46.1 µM), inactives show at the highest dose activity, positive = more growth; hit rate 0.4% among 270,000; also: potency is read from the fitted curve at half-maximal effect; actives are rising curves; nearly all actives have a fitted effect of over 50% in size
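Compounds were scored for reversing the slow growth caused by influenza A NS1 in S. cerevisiae, measured by optical density at 600 nm. Assay medium contained 2% galactose at pH 6.0; NS1-free yeast of the same strain were the positive control.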
Pf growth 96h: Primary qHTS for delayed death inhibitors of the malarial parasite plastid, 96 hour incubation. P. falciparum luciferase reporter growth, 96 h. Potency, µM (highest dose often 28.7 µM), without a hit: at the highest dose activity change, negative = inhibition, hits mostly inhibitors. hit rate 6.9% among 320,000. AID 504834, 2011; active = well fitted inhibition curve with a large enough effect; inconclusive = small, poorly fitted or top-dose-only effect, or another doubt; inactive = no such curve, though single readings can be large or run the other way; also: potency is read from the fitted curve at half-maximal effect; % is scaled to controls: 0 for no effect and ±100 for the full control effect
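P. falciparum expressing integrated firefly luciferase grown in erythrocytes (2% hematocrit, 0.05% parasitemia final) with compounds for 96 hours at 37 C, 5% CO2. Growth inhibition read as loss of luminescence after adding luciferase detection reagent.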
Pf growth 48h: Primary qHTS for delayed death inhibitors of the malarial parasite plastid, 48 hour incubation | Potency, µM (doses to about 28.7 µM), without a hit: at the highest dose activity change, negative = inhibition, hits mostly inhibitors | P. falciparum luciferase growth in erythrocytes, 48 h | hit rate 5.9% among 310,000; active = well fitted inhibition curve with a large enough effect; inconclusive = small, poorly fitted or top-dose-only effect, or another doubt; inactive = no such curve, though single readings can be large or run the other way; also: potency is read from the fitted curve at half-maximal effect; % is scaled to controls: 0 for no effect and ±100 for the full control effect
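Luminescence readout; reporter = integrated firefly luciferase in P. falciparum. RBC culture at 2% hematocrit, 0.1% parasitemia final, 37 C/5% CO2; decreased signal taken as growth inhibition.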
Cycloheximide cs: Cycloheximide Counterscreen for Small Molecule Inhibitors of Shiga Toxin; max response, %; hit rate 12% among 300,000; cell reporter, cycloheximide protein synthesis inhibition counterscreen; in the data active = max response mostly above about 13%, no sharp cut-off; inactive = mostly below about 14%; also: read at 38.3 µM for the half of the compounds with a filed dose; 0% is about no effect
An asterisk follows results filed as active; ? = inconclusive; / = not tested or not shown; [ ] = dose if it differs, or a comment. Shown are actives, neighbours in structure and some others; about 21% of the full set was active somewhere. Unless noted, calls follow the shape of the full dose curve.

SMILES	SARS PLpro yeast	Shiga inhibitor	NS1 inh	Pf growth 96h	Pf growth 48h	Cycloheximide cs
CC(C)(C)c1ccc(/C=C2\Oc3cc(O)ccc3C2=O)cc1	-11%	125*	-31%	?	?	61*
O=C(Nc1cccc(-c2nc3ccccc3s2)c1)c1cccs1	-69%	10	-6%	?	36%	12
Cc1ccc(C)c2[nH]c(=O)c(CCNC(=O)C(C)(C)C)cc12	13%	-7	-61%	58%	38%	8
O=C1CC(NS(=O)(=O)c2cccnc2)CN1c1cccc(F)c1 (stereo not given)	-3%	/	/	13%	1%	/
CCOC(=O)Nc1ccc2nc(Sc3ccc(Cl)cc3)sc2c1	-1%	3	1%	15µM*	9.3µM*	15
O=C(Nc1ccc(N2CCOCC2)cc1)Nc1cnsn1	-1%	34*	2%	2%	97%	44*
NC(=O)N/N=C/c1ccc(Oc2ccc(F)cc2)cc1	/	2	/	/	/	-3
CCCn1c(SCC(=O)N2c3ccccc3CC2C)n[nH]c1=O (stereo not given)	-3%	/	/	-19%	-4%	/
O=C(C[n+]1cc(-c2ccccc2)n2c1CCC2)N1c2ccccc2Sc2ccccc21	0%	13	12%	?	4.1µM*	9
CC(C)C[C@@]12C(=O)N(c3cccc(Cl)c3)C(=O)N1[C@H](c1ccc(Br)cc1)[C@@H]1C(=O)N(C(C)(C)C)C(=O)[C@@H]12	-5%	/	/	4.1µM*	3.7µM*	/
CCCC(C)NC(=O)Cc1ccc(S(=O)(=O)N2CCOCC2)s1 (stereo not given)	0%	/	/	-23%	-27%	/
Cc1cccc2cc(-c3ccccc3)c(-c3ccccc3)c[n+]12	-8%	16	3%	1.3µM*	1.9µM*	-1
CCCNc1ncnc2c1cnn2-c1ccc(OC)cc1	4%	-11	-1%	-1%	31%	-2
CC1=NN(c2ccccc2)C(=O)/C1=C\C=C1/N(C)c2ccccc2C1(C)C	-82%	21	-1%	?	?	0
Cc1ccc(/C=N\Nc2cn[nH]c(=O)c2Cl)cc1	9%	107	-38%	/	94%	38*
O=C(O)CCCCCN1C(=O)C(O)=C(C(=O)/C=C/c2ccccc2)C1c1ccccc1[N+](=O)[O-] (stereo not given)	-1%	41	0%	9.3µM*	33%	14*
Cc1nn(CCc2nc(-c3ccco3)cs2)c2[nH]c(=O)cc(C(F)(F)F)c12	2%	5	-76%	9.3µM*	/	-1
CC(=O)Nc1ccc(NS(=O)(=O)c2cc(-c3cnc(C4CC4)o3)ccc2C)cc1	3%	-1	-7%	-2%	?	-2
CCOc1ccccc1N1CCN(C(=O)c2csc(C)c2CC)CC1	0%	-2	/	11%	?	-2
COc1cc(/C=C2/SC(=S)N(CC(=O)O)C2=O)ccc1OCC(=O)Nc1ccc(C)c(C)c1	2%	-9	24%	15%	?	-2
COC(=O)[C@@]1(Cc2ccc(F)cc2)[C@@H]2[C@@H](CC(=O)[C@H]2CC(=O)C(=O)N(C)C)CN1C(=O)c1ccccc1	-6%	-3	-28%	9.3µM*	-23%	-4
O=c1nc2c(-c3ccccc3F)n[nH]n2c2ccccc12	2%	80*	-50%	?	80%	20*
CN1N=C2c3ccccc3CCC2C1c1ccc(F)cc1 (stereo not given)	-2%	87*	-5%	1.7µM*	1.3µM*	76*
Cc1ccc(C2c3c(C)nn(-c4ccc([N+](=O)[O-])cc4)c3N=C3C(=O)Nc4ccccc4N32)cc1 (stereo not given)	0%	-11	/	?	?	1
COc1ccc(C2Nc3ccccc3C(=O)N2Cc2ccco2)cc1COc1ccc([N+](=O)[O-])cc1 (stereo not given)	-10%	21	0%	5.9µM*	?	18
SMILES	SARS PLpro yeast	Shiga inhibitor	NS1 inh	Pf growth 96h	Pf growth 48h	Cycloheximide cs
COc1ccc(NC(=O)NC(C)c2ccccc2)cc1 (stereo not given)	3%	-9	9%	-29%	11%	-2
O=C1[C@H]2[C@@H](/C=C/c3ccccc3)N3C(=O)CN(Cc4ccccn4)C(=O)[C@@]3(Cc3ccccc3)[C@H]2C(=O)N1c1ccccc1	-7%	-6	-13%	7%	-7%	-2
CCOc1ccc(-c2c(C)sc3nc[nH]c(=O)c23)cc1	4%	/	-4%	2%	4%	1
CN(Cc1cccc(Cl)c1Cl)C(=O)c1ccc(NC(=O)CC#N)cc1	15%	-8	20%	15µM*	-27%	-6
CC1(C)Cc2c(C#N)c(SCCOc3ccccc3)nc(N3CCOCC3)c2CO1	-1%	-2	-6%	8.3µM*	12µM*	-2
O=C(C1CCCN1S(=O)(=O)c1cccc2nsnc12)N1CCCCCC1 (stereo not given)	1%	9	5%	11%	26%	-1
Cc1cccc2sc(NC(=O)CSCc3ccccc3)nc12	5%	62	-2%	8%	/	18*
CCN(CC)c1ccc(NC(=O)c2cccnc2)cc1	/	61*	2%	40%	35%	39*
CN(CCOc1ccc(-c2ccn(S(=O)(=O)c3c(Cl)cccc3Cl)n2)cc1)c1ccccn1	?	-13	9%	2.6µM*	?	2
Cc1cccc(N2CCN(C(=O)C3CCC(=O)N(C4CC4)C3)CC2)c1C (stereo not given)	5µM*	8	9%	-16%	6%	9
OC(CN1CCCCCC1)CN(c1ccccc1)c1ccccc1 (stereo not given)	14%	-15	3%	-20%	?	-3
Cc1ccsc1CN(C)C(=O)CN1C(=O)NC2(CCCCC2C)C1=O (stereo not given)	4%	/	/	?	-20%	/
COCCNc1nnc(SCC(=O)c2c[nH]c3ccccc23)s1	-4%	16	12%	?	8.3µM*	6
Cc1cccc(NC(=S)Nc2cccc(C)n2)n1	3%	21	-3%	13µM*	?	15
OCC1(Cc2ccccc2C(F)(F)F)CCN(Cc2ccccc2)CC1	0%	17	6%	?	12µM*	-2
CC1(C)CC(=O)c2sc(NS(=O)(=O)c3ccc(Cl)cc3)nc2C1	0%	0	13%	-11%	-9%	-9
Cc1cccc(NC(=O)c2cccc(C(=O)Nc3cccc(C)n3)c2)n1	-4%	7	-26%	70%	2%	-2
C[C@@H]1O[C@@H](OC[C@@H]2O[C@H](Oc3c(-c4ccc(O)cc4)oc4cc(O)cc(O)c4c3=O)[C@@H](O)[C@H](O)[C@H]2O)[C@H](O)[C@H](O)[C@H]1O	-9%	/	/	/	/	/
O=C(CC1Sc2ccccc2NC1=O)OCc1cc(=O)oc2cc(O)ccc12 (stereo not given)	-8%	19	19%	4.7µM*	-12%	1
Nc1ccc2nc(-c3cccc(-c4nc5ccc(N)cc5[nH]4)n3)[nH]c2c1	-2%	-5	2%	0.52µM*	2.1µM*	1
COc1ccc(CC(=O)NCc2cccc(CNC(=O)Cc3ccc(OC)c(OC)c3)c2)cc1OC	-7%	-10	0%	8.3µM*	-17%	-3
Cc1nc(Cc2nnc(SC(C)C(=O)Nc3cccc(C#N)c3)o2)cs1 (stereo not given)	-9%	/	/	3%	16%	/
CC1CCN(C(=O)CCc2nnc3ccc(N4CCC5(CC4)OCCO5)nn23)CC1	-2%	-4	5%	10%	-3%	-3
COC(=O)n1ccc(C(=O)Nc2ccccc2F)n1	-2%	75	0%	?	77%	27*
COc1ccc(/C=N/NC(=O)c2ccncc2)c(OC)c1	-2%	20	6%	0%	-12%	5
